Compound activity (PubChem)
An excerpt weighted towards active compounds, which were near 1.1% of everything screened.
AGP1 TOR yeast = alters AGP1-GFP fluorescence in TOR pathway yeast screen; S. cerevisiae AGP1-GFP multiplex flow cytometry, 3 h; GFP as percent of DMSO wells; GFP response vs DMSO, % at 10 µM; 320,000 tested, 0.02% active;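 active means GFP response relative to DMSO above a set limit, near screen average plus 3 SD, cut at about 150% in these data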;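 further: median GFP channel fluorescence of the gated AGP1 strain per well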
CIT2-GFP yeast = modulators of TOR pathway CIT2-GFP in S. cerevisiae; S. cerevisiae CIT2-GFP strain, flow cytometry, 3 h; 100 means same as DMSO wells; GFP response vs DMSO, % at 10 µM; 320,000 tested, 0.065% active; AID 2029;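 active means GFP response relative to DMSO above a set limit, near the screen mean plus 3 SD, cut at about 150% in these data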;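 further: ratio of well median GFP fluorescence to mean of DMSO wells on the plate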
MEP2-GFP yeast = yeast TOR pathway MEP2-GFP modulation | S. cerevisiae MEP2-GFP strain, flow cytometry GFP, 3 h; 100% = DMSO control level | GFP response vs DMSO, % at 10 µM | 330,000 tested, 0.51% active | AID 2016;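 active means GFP response versus DMSO above a set limit, roughly screen mean plus 3 SD, cut at about 180% in these data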;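 further: median GFP fluorescence of the barcode-gated MEP2-GFP cells per well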
LAP4 TOR yeast = yeast TOR pathway LAP4-GFP modulation; 320,000 tested, 0.34% active; AID 2023; GFP response vs DMSO, % at 10 µM; S. cerevisiae LAP4-GFP multiplex, flow cytometry GFP, 3 h; median GFP as percent of DMSO wells;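 active means GFP response vs DMSO above a set limit, about the screen mean plus 3 SD, cut at about 150% in these data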
VLA-4 inh = inhibition in a human VLA-4 binding assay; inhibition, % (about 7 µM as worked out from the volumes in the protocol); AID 2557; 330,000 tested, 0.2% active; VLA-4 expressing cells, ligand binding flow cytometry; in the data active means inhibition above about 50%
Target sequence (P13612 whole entry, looked up): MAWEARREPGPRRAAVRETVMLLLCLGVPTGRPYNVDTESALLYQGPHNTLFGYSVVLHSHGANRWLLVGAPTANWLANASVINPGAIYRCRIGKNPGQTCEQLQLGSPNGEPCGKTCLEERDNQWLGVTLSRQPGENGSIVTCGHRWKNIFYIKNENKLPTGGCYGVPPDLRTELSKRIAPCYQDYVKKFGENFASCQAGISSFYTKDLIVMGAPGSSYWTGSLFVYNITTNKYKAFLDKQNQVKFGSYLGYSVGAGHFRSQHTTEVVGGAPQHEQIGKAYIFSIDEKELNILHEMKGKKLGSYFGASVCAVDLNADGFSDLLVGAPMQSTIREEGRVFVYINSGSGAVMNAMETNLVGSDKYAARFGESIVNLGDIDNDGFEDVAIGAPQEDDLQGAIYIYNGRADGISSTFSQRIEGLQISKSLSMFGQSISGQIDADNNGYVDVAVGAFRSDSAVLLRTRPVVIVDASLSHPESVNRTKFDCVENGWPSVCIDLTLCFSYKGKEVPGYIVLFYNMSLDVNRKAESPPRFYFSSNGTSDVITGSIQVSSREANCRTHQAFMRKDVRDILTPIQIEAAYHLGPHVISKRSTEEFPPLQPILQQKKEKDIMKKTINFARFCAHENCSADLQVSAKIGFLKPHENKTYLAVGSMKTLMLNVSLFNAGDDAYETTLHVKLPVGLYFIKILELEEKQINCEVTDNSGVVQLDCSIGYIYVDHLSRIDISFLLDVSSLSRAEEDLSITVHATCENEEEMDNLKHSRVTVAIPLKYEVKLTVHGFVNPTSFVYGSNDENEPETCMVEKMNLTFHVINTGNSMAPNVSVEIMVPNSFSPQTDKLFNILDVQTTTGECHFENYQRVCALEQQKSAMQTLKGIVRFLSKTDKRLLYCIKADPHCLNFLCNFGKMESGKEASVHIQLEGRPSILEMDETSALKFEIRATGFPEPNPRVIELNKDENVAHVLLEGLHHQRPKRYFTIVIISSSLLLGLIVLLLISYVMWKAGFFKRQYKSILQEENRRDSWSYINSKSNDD
RPL19A TOR yeast = alters RPL19A-GFP fluorescence in TOR pathway yeast screen. percent response vs DMSO, % at 10 µM. S. cerevisiae RPL19A-GFP strain, flow cytometry, 3 h; stronger effect = lower value. 330,000 tested, 0.3% active;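 active means percent response vs DMSO below 50%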;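 further: median channel GFP fluorescence of the barcoded RPL19A-GFP strain; lower means less RPL19A-GFP as with rapamycin TOR inhibition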
LAP4 cherry2 = reconfirmed LAP4-GFP TOR pathway modulator in yeast. shares compounds with LAP4 TOR yeast. S. cerevisiae LAP4-GFP strain, flow cytometry GFP, 3 h. GFP response vs DMSO, % at 10 µM. 590 tested, 20% active. AID 2621;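 active means GFP signal as percent of the solvent control above about 150%, meaning raised reporter expression, limit read from the data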
MEP2-GFP pick2 = reconfirmed MEP2-GFP TOR pathway modulator in yeast; GFP response vs DMSO, % at 10 µM; 590 tested, 10% active; S. cerevisiae MEP2-GFP strain, flow cytometry GFP, 3 h; shares compounds with LAP4 TOR yeast; AID 2622;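 active means GFP signal above 150% of the solvent control wells, that is a rise of more than half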;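 further: median channel GFP fluorescence of all gated yeast cells per well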
RPL19A GFP CP2 = yeast RPL19A-GFP TOR reporter modulation, second cherry pick; GFP response vs DMSO, % at 10 µM; shares compounds with LAP4 TOR yeast; 590 tested, 3% active; AID 2623; S. cerevisiae RPL19A-GFP strain, flow cytometry GFP, 3 h; stronger effect = lower value; 100% means same as DMSO wells;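 active means under 65% GFP response relative to DMSO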;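 further: median GFP channel fluorescence per well over the all cells gate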
CIT2 GFP CP2 = reconfirmed modulator of CIT2-GFP TOR reporter in yeast | shares compounds with LAP4 TOR yeast | S. cerevisiae CIT2-GFP strain, flow cytometry GFP, 3 h; DMSO control wells read 100% | GFP response vs DMSO, % at 10 µM | 590 tested, 8% active;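 active means GFP response vs DMSO above about 150%, limit read from the data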;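 further: median green fluorescence per well over all gated yeast cells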
AGP1-GFP pick2 = reconfirmed modulator of AGP1-GFP TOR reporter in yeast. shares compounds with LAP4 TOR yeast. S. cerevisiae AGP1-GFP strain, flow cytometry GFP, 3 h. percent response vs DMSO, % at 10 µM. 590 tested, under 10 active. AID 2643;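 active means over 150 percent of DMSO response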;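 further: median GFP channel fluorescence over all cells without mother daughter split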
s288c autofluor = yeast s288c autofluorescence artifact, counter-screen; shares compounds with LAP4 TOR yeast; S. cerevisiae s288c, 520 nm autofluorescence, flow cytometry, 3 h; stronger effect = higher value; zero means same as solvent-only cells; fluorescence change (kMESF span) at 33 µM; 610 tested, under 10 active; AID 2757;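 active means fluorescence span over the dose series, or activity score, above about 33, limit read from the data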
Large screens that a line does not name were inactive (follow-up assays come after a bar, where shown).

Cc1ccc2nc3c(cc(C(=O)NCC4CCCO4)c(=N)n3CC3CCCO3)c(=O)n2c1 (centres undefined)	AGP1 TOR yeast inconclusive, CIT2-GFP yeast inconclusive, LAP4 TOR yeast inconclusive
Cc1cc(C2CCCCC2)n(O)c(=O)c1	LAP4 TOR yeast 192 | LAP4 cherry2 187 | MEP2-GFP pick2 inactive | RPL19A GFP CP2 inactive | CIT2 GFP CP2 inactive | AGP1-GFP pick2 inactive | s288c autofluor inactive
CCOC(=O)c1cc(-c2ccc(/C=C3/C(=O)NC(=O)C(C#N)=C3C)o2)ccc1Cl	LAP4 TOR yeast 151.1 | s288c autofluor inactive
O=C(NC(=S)NCc1ccccc1Cl)c1cccs1	none
CC(C)Oc1ccc(C(=O)/C=C2/C(=O)Nc3ccccc32)cc1	LAP4 TOR yeast 160.9 | s288c autofluor inactive
c1ccc(-c2nnnn2-c2ccccc2)cc1	none
COc1ccc(N=Cc2nc(-c3ccccc3)oc2OC(=O)c2ccccc2)cc1	none | s288c autofluor inactive
COc1cc(CC(=O)N(CC(C)C)C2CCS(=O)(=O)C2)cc(OC)c1OC (centres undefined)	none
CC(C(=O)N1CCc2ccccc21)N1CCN(c2cccc(C(F)(F)F)c2)CC1 (centres undefined)	none
COc1ccc(OC)c(S(=O)(=O)ON2C(=O)c3ccccc3C2=O)c1	LAP4 TOR yeast 181.6 | s288c autofluor inactive
Cc1ccc(NC(=O)COC(=O)CCc2c[nH]c3ccccc23)c(C)c1	none
O=C(NCCC1CCCCN1S(=O)(=O)c1ccc(Cl)cc1)C(=O)NCc1cccnc1 (centres undefined)	none
COC(=O)[C@]1(Cc2ccccc2)N[C@H](CN(C)C(=O)c2ccc(F)cc2)[C@@H]2C(=O)N(Cc3ccccc3)C(=O)[C@@H]21	none
CCC(=O)Oc1oc(-c2ccccc2)nc1C=Nc1ccc(C)cc1	none | s288c autofluor inactive
CCC(=O)Oc1oc(-c2ccccc2)nc1C=Nc1ccccc1OC	none | s288c autofluor inactive
CCC1(c2ccccc2)ON(c2c(Br)cccc2Br)C1=O (centres undefined)	none | LAP4 cherry2 inactive | MEP2-GFP pick2 inactive | RPL19A GFP CP2 inactive | CIT2 GFP CP2 inactive | AGP1-GFP pick2 inactive | s288c autofluor inactive
Nc1nc2ncc(CNc3ccc(C(=O)N[C@@H](CCC(=O)O)C(=O)O)cc3)nc2c(=O)[nH]1	none | LAP4 cherry2 inactive | MEP2-GFP pick2 inactive | RPL19A GFP CP2 inactive | CIT2 GFP CP2 inactive | AGP1-GFP pick2 inactive | s288c autofluor inactive
CCn1c(=O)n(CC)c2cc(N3CCCC3)c(NC(=O)c3c(F)cccc3F)cc21	none
COc1ccc(N2CCN(C(=O)c3ccccc3)CC2)c([N+](=O)[O-])c1	LAP4 TOR yeast 189.3 | s288c autofluor inactive
Cc1ccc(C(=O)NCCNC(=O)COc2ccc(Cl)cc2)cn1	none
Cc1cccc(C)c1NC(=O)CNC(=O)CCCN1C(=O)c2cccc3cccc(c23)C1=O	AGP1 TOR yeast 181.5, CIT2-GFP yeast 413.8, MEP2-GFP yeast 449.1, LAP4 TOR yeast 374.7 | LAP4 cherry2 inactive | MEP2-GFP pick2 inactive | RPL19A GFP CP2 inactive | CIT2 GFP CP2 inactive | AGP1-GFP pick2 inactive
CCOC(=O)c1ccc(N=Cc2nc(-c3ccccc3)oc2OC(C)=O)cc1	LAP4 TOR yeast 207.6 | s288c autofluor inactive
CC1(c2ccccc2)NC(=O)N(CC(=O)N(c2ccccc2)C2CCS(=O)(=O)C2)C1=O (centres undefined)	none
O=Nc1c(-c2cccc([N+](=O)[O-])c2)nc2ncccn12	none | LAP4 cherry2 inactive | MEP2-GFP pick2 inactive | RPL19A GFP CP2 inactive | CIT2 GFP CP2 inactive | AGP1-GFP pick2 inactive
O=C(CSc1ccccc1)Nc1ccc(-c2nc3ccccc3[nH]2)cc1	none
NC(=O)COc1ccc(/C=N\NC(=O)c2ccc(-c3ccccc3)cc2)cc1	none
Cc1ccc(C(=O)Nc2ncccc2O)o1	none
COc1ccc(C2=NN(C(=O)c3ccccc3)C(c3ccc(OC)c(OC)c3)C2)c(OC(C)=O)c1 (centres undefined)	MEP2-GFP yeast active | LAP4 cherry2 inactive | MEP2-GFP pick2 inactive | RPL19A GFP CP2 inactive | CIT2 GFP CP2 inactive | AGP1-GFP pick2 inactive
CCOC(=O)C1=C(COC(=O)Cc2ccc(Br)cc2)NC(=O)NC1C (centres undefined)	none
CCN1CCN(C(CNS(=O)(=O)c2ccc(F)cc2)c2cccnc2)CC1 (centres undefined)	CIT2-GFP yeast 154 | LAP4 cherry2 inactive | MEP2-GFP pick2 inactive | RPL19A GFP CP2 inactive | CIT2 GFP CP2 inactive | AGP1-GFP pick2 inactive
COc1ccc(NC(=O)/C(C#N)=C/c2ncc([N+](=O)[O-])n2C)c(OC)c1	LAP4 TOR yeast 182.3 | s288c autofluor inactive
O=C(Nc1ccc(Cl)cc1)c1nc[nH]c1C(=O)NCCCNC(=O)c1[nH]cnc1C(=O)Nc1ccc(Cl)cc1	none
Cc1ccc(Nc2nc(-c3ccccc3)c(CC(=O)O)s2)cc1	none
Cc1cccc(C(=O)OCC(=O)NC(=O)c2ccccc2)c1O	none
COc1ccc(N2CCN(C(=O)c3ccc(Br)cc3)CC2)c([N+](=O)[O-])c1	LAP4 TOR yeast 198.6 | s288c autofluor inactive
O=C(OCC(=O)N1CCCC1=O)C1CCN(S(=O)(=O)c2c(Cl)cccc2Cl)CC1	none
CC(NC(=O)CNC(=O)c1cccs1)c1cccc(C(F)(F)F)c1 (centres undefined)	none
Cc1cc(=O)n2c3c(sc2n1)C(=O)N(Cc1ccccc1)C3=O	LAP4 TOR yeast 194 | s288c autofluor inactive
COc1cccc(/C=N\NS(=O)(=O)c2ccccc2)c1OC	none
